The text below walks through data of PubChem BioAssay.

Active and inactive are the calls of the source.

Assay [1] in a line: E. coli DRC41 culture turbidity changes, primary screen, E. coli filamentation inducer project, strain DRC41, OD650, 48 h (AID 1152).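 Note: E. coli MC1000 strain DRC41 lacking acrAB efflux pump and sulA.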 The note with it: E. coli DRC41 (acrAB sulA), higher = more signal, called active from +8 up or from −8 down.
Assay [2] can be described thus: small-molecule binders of probe aLefty1, primary screen, biochemical, small-molecule microarray, 635/667 nm fluorescence (AID 1153).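 Note: score merges spot fluorescence with signal-to-noise ratio from the scanned slide images.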 The note with it: higher = more signal.
Assay [3] in a line: PSAC antagonists in infected red cells, primary screen, cell-based, P. falciparum Indochina, OD700, 1 h (AID 1154). The note with it: P. falciparum Indochina infected RBC osmotic lysis, higher = more signal, called active from +8 up or from −8 down.
A short description of assay [4]: PSAC antagonists in infected red cells, primary screen, cell-based, P. falciparum Indochina, OD700, 2 h (AID 1155).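 Note: lysis reports solute entry through the parasite surface anion channel PSAC; channel blockers reduce lysis of infected cells.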 Particulars: P. falciparum Indochina infected erythrocytes, osmotic lysis OD700; higher = more signal, called active from +8 up or from −8 down.
A short description of assay [5]: osmotic lysis modulators in infected erythrocytes, primary screen, PSAC antagonist project, cell-based, P. falciparum Indochina, OD700, 3 h (AID 1156). The note with it: higher = more signal, called active from +8 up or from −8 down.
A short description of assay [6]: PSAC antagonists in infected red cells, primary screen, cell-based, P. falciparum Indochina, OD700, 18 h (AID 1157). The note with it: P. falciparum Indochina infected erythrocytes, osmotic lysis OD700, 18 h; higher = more signal, called active from +8 up or from −8 down.
Assay [7] is described as follows: modulators of S6 phosphorylation in cells, primary screen, cell-based, A549, cytoblot, luminescence, serum-stimulated (AID 1158).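 Note: serum-stimulated A549 lung adenocarcinoma cells; signal is phosphorylated S6 detected by cytoblot immunostaining with HRP secondary.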 The note with it: A549 phospho-S6 cytoblot, 5 h, higher = more signal.
In assay [8] the target is NADPH oxidase 2 (Homo sapiens) (UniProt P04839). Kind of assay: NOX2-dependent H2O2 signal modulators, primary screen, NOX inhibitor project, cell-based, HEK293-NOX2, PMA-stimulated, Amplex Red fluorescence (AID 1159). Note: test concentration not given here. The note with it: 45 min, higher = more signal, called active from +8 up or from −8 down.
NADPH oxidase 2 (Homo sapiens), sequence (P04839 whole entry, looked up): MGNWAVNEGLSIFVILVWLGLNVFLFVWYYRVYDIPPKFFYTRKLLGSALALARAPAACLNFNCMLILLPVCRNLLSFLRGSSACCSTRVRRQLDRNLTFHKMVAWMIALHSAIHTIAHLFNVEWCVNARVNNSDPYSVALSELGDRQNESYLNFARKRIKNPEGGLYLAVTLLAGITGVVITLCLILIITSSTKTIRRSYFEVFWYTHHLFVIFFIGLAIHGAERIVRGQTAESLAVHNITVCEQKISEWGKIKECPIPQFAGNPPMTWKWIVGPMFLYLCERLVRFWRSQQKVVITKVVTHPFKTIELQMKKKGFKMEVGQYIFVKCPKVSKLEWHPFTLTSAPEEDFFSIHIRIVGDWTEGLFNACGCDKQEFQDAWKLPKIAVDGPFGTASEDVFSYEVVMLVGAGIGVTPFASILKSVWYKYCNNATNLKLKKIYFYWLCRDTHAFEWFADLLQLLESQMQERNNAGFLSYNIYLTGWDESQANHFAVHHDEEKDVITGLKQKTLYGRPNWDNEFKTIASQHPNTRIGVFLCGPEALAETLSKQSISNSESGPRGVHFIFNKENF
The target of assay [9] is NADPH oxidase 4 (Homo sapiens) (UniProt Q9NPH5). Kind of assay: NOX4-dependent H2O2 signal modulators, primary screen, NOX inhibitor project, cell-based, HEK293-NOX4, tetracycline-induced, Amplex Red fluorescence (AID 1160). Particulars: 45 min, higher = more signal, called active from +8 up or from −8 down.
NADPH oxidase 4 (Homo sapiens), sequence (Q9NPH5 whole entry, looked up): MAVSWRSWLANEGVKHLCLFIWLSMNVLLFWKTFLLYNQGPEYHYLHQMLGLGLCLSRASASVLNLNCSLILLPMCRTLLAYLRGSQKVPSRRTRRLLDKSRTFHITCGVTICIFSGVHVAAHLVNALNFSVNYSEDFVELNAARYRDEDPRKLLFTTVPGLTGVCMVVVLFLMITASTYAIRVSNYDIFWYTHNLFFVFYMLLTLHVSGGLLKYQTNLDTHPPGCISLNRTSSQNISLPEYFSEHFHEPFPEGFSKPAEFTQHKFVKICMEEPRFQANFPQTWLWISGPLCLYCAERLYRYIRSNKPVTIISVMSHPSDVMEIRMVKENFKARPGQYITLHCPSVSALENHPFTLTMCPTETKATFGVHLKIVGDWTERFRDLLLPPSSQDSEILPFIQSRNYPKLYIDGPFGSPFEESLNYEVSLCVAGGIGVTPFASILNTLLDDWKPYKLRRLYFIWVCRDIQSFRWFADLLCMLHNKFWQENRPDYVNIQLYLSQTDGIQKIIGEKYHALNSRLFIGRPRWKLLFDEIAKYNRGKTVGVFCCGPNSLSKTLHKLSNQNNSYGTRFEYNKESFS
Assay [10] has as its target NADPH oxidase 5 (Homo sapiens) (UniProt Q96PH1). The assay can be described thus: NOX5-dependent H2O2 signal modulators, primary screen, NOX inhibitor project, cell-based, HEK293-NOX5, Amplex Red fluorescence (AID 1161). The note with it: HEK293-NOX5, ionomycin, 45 min, higher = more signal.
Assay [11] can be described thus: A549 cell viability effects, profiling panel, calcein-AM fluorescence, 48 h, basal (AID 1162). Note: test concentration not given here. The note with it: higher = more signal.
The nature of assay [12]: adipocyte viability effects, profiling panel, cell-based, 3T3-L1 adipocytes, calcein-AM fluorescence, 48 h, basal (AID 1163). Note: test concentration not given here. The note with it: 3T3-L1 adipocytes viability, higher = more signal.
Assay [13] is described as follows: HepG2 cell viability effects, profiling panel, calcein-AM fluorescence, 48 h, basal (AID 1164). Note: test concentration not given here. The note with it: higher = more signal.
Assay [14] in a line: MM1S cell viability effects, profiling panel, calcein-AM fluorescence, 48 h, basal (AID 1165).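 Note: viability of MM1S multiple myeloma cells under basal unstimulated conditions; test concentration not given here.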 Particulars: higher = more signal.
The nature of assay [15]: basal RPMI8226 viability, no added stimulus, profiling panel, cell-based, calcein-AM fluorescence, 48 h, PK04 Diversity Set (AID 1166).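 Note: cells grown under basal conditions without added stimulus; test concentration not given here.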 Particulars: RPMI8226 myeloma viability, higher = more signal.
Assay [16] in a line: basal HepG2 mitochondrial membrane potential changes, profiling panel, cell-based, JC-1 fluorescence, 24 h, 100 nL compound (AID 1167). Note: test concentration not given here. The note with it: higher = more signal.
The nature of assay [17]: basal 3T3-L1 adipocyte mitochondrial potential changes, profiling panel, cell-based, JC-1 fluorescence, 3T3-L1 adipocytes, 24 h, 100 nL compound (AID 1168). Note: test concentration not given here. Particulars: JC-1 mitochondrial fluorescence, higher = more signal, called active from +8 up or from −8 down.
Assay [18] can be described thus: basal RPMI8226 mitochondrial membrane potential changes, profiling panel, cell-based, JC-1 fluorescence, 24 h, 100 nL compound (AID 1169). Note: test concentration not given here. The note with it: RPMI8226 myeloma, JC-1 mitochondrial potential fluorescence, higher = more signal.
The nature of assay [19]: basal MM1S mitochondrial membrane potential changes, profiling panel, cell-based, JC-1 fluorescence, 24 h, 100 nL compound (AID 1170). Note: test concentration not given here. The note with it: higher = more signal.
Assay [20] in a line: A549 lung cancer cell viability effects, profiling panel, resazurin fluorescence, 24 h, PK04 Diversity Set (AID 1171). Note: test concentration not given here. Particulars: higher = more signal, called active from +8 up or from −8 down.

NADPH oxidase 5 (Homo sapiens), sequence (Q96PH1 whole entry, looked up): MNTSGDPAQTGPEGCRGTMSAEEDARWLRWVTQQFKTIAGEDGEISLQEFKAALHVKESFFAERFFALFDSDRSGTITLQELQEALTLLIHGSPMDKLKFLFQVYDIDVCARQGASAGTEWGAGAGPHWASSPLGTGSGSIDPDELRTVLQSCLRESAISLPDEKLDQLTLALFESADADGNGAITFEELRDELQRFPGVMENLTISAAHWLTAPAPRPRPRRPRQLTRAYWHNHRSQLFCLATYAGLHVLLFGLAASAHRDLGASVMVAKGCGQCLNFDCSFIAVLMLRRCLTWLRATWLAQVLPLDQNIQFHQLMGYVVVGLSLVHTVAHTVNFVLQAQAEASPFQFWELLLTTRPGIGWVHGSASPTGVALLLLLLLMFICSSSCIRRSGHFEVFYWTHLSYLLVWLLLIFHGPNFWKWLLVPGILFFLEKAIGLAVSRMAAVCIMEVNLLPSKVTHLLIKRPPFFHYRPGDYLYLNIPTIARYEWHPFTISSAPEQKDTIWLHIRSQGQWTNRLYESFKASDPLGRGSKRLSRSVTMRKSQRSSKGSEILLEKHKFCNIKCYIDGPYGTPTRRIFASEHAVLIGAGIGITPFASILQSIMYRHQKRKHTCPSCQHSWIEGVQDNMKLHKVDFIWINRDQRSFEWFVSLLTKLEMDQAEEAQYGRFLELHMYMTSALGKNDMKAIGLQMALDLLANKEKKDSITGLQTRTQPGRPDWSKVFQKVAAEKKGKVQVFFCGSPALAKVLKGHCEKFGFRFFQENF

Consider `COc1ccccc1CN1C(=O)c2ccccc2[C@](Cc2ccccc2I)(C(=O)NCC(C)C)[C@@H]1c1ccc(CO)cc1`, for which the z-score in [1] is 2.48 (inactive); in assay [3], 4.68 (inactive); in assay [4] it was 1.44 (inactive); in assay [5], 2.61 (inactive); in assay [6], 0.745 (inactive); in assay [7], 0.276. The z-score in [8] was -0.943 (inactive); in assay [9], 0.928 (inactive); in [10] it was -0.234; in assay [11] it was 1.26; in [12], 0.297; in assay [13], 2.05. Also, the z-score was -0.746 in assay [14]; -0.458 in assay [15]; 1.41 in assay [16]; -0.808 (inactive) in assay [17]; -0.38 in assay [18]; -0.257 in [19]. The z-score in [20] was 0.41 (inactive). For the same compound, the composite z-score in assay [2] is 0.19.
On to `COc1ccc([Si](C)(C)[C@@H]2[C@@H](CC(=O)N3CCC[C@H]3CO)O[C@]3(C(=O)N(Cc4ccc(N5CCOC5=O)cc4)c4ccccc43)[C@H]2C)cc1`, for which the z-score in assay [1] is 1.3 (inactive); in assay [3] it was 6.25 (inactive); in assay [4], 0.176 (inactive); in assay [5] it was -1.52 (inactive); in [6] it was -0.774 (inactive); in assay [7] it was 0.615. Further, the z-score in assay [8] is 2.64 (inactive); in assay [9] it was 1.57 (inactive); in assay [10] it was 3.85; in assay [11] it was -0.526; in [12] it was 1.05; in [13], -2.21. Besides, the z-score in assay [14] is -2.64; in assay [15], -4.54; in assay [16], 0.391; in assay [17], 1.67 (inactive); in assay [18], -1.07; in assay [19] it was -1.75. Besides, the z-score in assay [20] was -1.77 (inactive). For the same compound, in [2], the composite z-score was -0.0099.
Regarding `C=CCOC(=O)[C@H]1[C@@H]2C(=O)O[C@@H](c3ccccc3)[C@@H](c3ccccc3)N2[C@@H](c2ccc(OCCOC(=O)[C@H]3C[C@H]4C(=O)N[C@@H](CC(C)C)C(=O)N4[C@H]3c3ccc(O)cc3)cc2)[C@]12C(=O)Nc1ccccc12`, the z-score is 0.324 (inactive) in assay [1]; 1.64 (inactive) in assay [3]; 0.998 (inactive) in [4]; 3.83 (inactive) in assay [5]; 0.964 (inactive) in [6]; 0.758 in assay [7]. Also, the z-score was 1.2 (inactive) in assay [8]; 0.776 (inactive) in assay [9]; 1.4 in [10]; 0.0118 in assay [11]; -0.382 in assay [12]; 0.414 in assay [13]. Also, the z-score in [14] was 0.178; in [15] it was 0.34; in [16] it was -1.78; in [17], 1.05 (inactive); in assay [18], -0.485; in assay [19], -1.19. Besides, the z-score in [20] is 1.96 (inactive). In assay [2], this compound registered a composite z-score of 0.13.
For `CCCN1C(=O)[C@]2(CCC(=O)OC(C)(C)C)N=C(c3ccc(OCCCO)cc3)O[C@@H]2c2ccccc21`, the z-score in [1] was 0.239 (inactive); in assay [3], 34.1 (active); in assay [4], 36.8 (active); in [5], 2.57 (inactive); in assay [6], 8.76 (active); in assay [7], -0.0347. For the same compound, the z-score is -3.07 (inactive) in assay [8]; -0.483 (inactive) in assay [9]; -1.51 in [10]; -1.19 in assay [11]; 0.92 in assay [12]; -1.49 in assay [13]. The z-score was -3.41 in assay [14]; -4.37 in assay [15]; 1.01 in [16]; 2.01 (inactive) in assay [17]; -1.32 in [18]; -1.54 in assay [19]. Further, in assay [20], the z-score was -0.965 (inactive). The compound also had a composite z-score in assay [2] of 0.26.
